# Test results as given in PubChem BioAssay AID2405 (Southern Research Specialized Biocontainment Screening …, 2010).
# A number with no mark means an inactive call. No rule for the calls is given here.
# Assay: anti-RSV activity of probe candidates, cell-based (AID 2405)
# Conditions: RSV cytopathic effect inhibition, HEp-2 cells, stronger effect = higher value; at 100 µM unless noted
row,SMILES,maximum inhibition
1,COc1ccc(-c2csc(N(CCCN(C)C)C(=O)c3ccccc3C)n2)cc1,0.96% [at 0.2 µM]
2,COc1ccc(Cn2nc(C)cc2OC(=O)c2ccccc2)cc1,0.91% [at 25 µM]
3,O=C(CSc1nc2ccccc2c(=O)n1-c1ccc(F)cc1)Nc1cccc2ccccc12,16.6%
4,CCN(CC)CCCNC(=S)N1CCN(c2nc(-c3ccccc3)cs2)CC1,1.02% [at 0.2 µM]
5,O=c1c2cc(I)ccc2nc2n1CCC2,5.94%
6,O=C(CSc1nc2ccc(F)cc2c(=O)n1-c1ccccc1)Nc1ccc2c(c1)CCC2,14.7%
7,O=C(Nc1nc(-c2ccc(Cl)cc2)cs1)c1ccc(Cl)cc1,2.44%
8,O=C(CSc1nc2ccccc2c(=O)n1-c1ccc(F)c(Cl)c1)Nc1ccc2c(c1)CCC2,6.32%
9,Cc1cccc2nc3n(c(=O)c12)CCC3,1.49% [at 25 µM]
10,COc1ccc(-c2csc(N(CCCN(C)C)C(=O)c3ccccc3F)n2)cc1,5.17%
11,Cc1ccc2nc3n(c(=O)c2c1)CCC3,2%
12,COc1ccccc1NC(=O)CSc1nc2ccccc2c(=O)n1-c1ccc(F)cc1,3.44% [at 6.25 µM]
13,OC1c2cc(Br)ccc2N=C2CCCCN21 (stereo not given),6.83%
14,COc1ccc(Cn2nc(C)cc2OC(=O)c2c(F)ccc(C)c2F)cc1,1.16% [at 50 µM]
15,COc1ccc(NC(=O)CSc2nc3ccccc3c(=O)n2-c2ccc(F)cc2)cc1,18.6%
